Screens from PubChem.
A3G deaminase – APOBEC3G DNA deaminase inhibitors, primary screen, biochemical, fluorescence, single-stranded DNA substrate, uHTS; 330,000 compounds, 0.28% hits; recombinant A3G, ssDNA deamination FAM/TAMRA fluorescence; AID 493012, 2011; inhibition, % at 20 µM; DNA dC->dU-editing enzyme APOBEC-3G (Homo sapiens), Q9HC16;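 active = inhibition of at least 40% at 20 µM, with no more than 30% in the related APOBEC3A deaminase screen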;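 also: plate controls were DMSO wells with A3G for no effect and wells lacking A3G enzyme for full effect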
Target sequence (Q9HC16 whole entry, looked up): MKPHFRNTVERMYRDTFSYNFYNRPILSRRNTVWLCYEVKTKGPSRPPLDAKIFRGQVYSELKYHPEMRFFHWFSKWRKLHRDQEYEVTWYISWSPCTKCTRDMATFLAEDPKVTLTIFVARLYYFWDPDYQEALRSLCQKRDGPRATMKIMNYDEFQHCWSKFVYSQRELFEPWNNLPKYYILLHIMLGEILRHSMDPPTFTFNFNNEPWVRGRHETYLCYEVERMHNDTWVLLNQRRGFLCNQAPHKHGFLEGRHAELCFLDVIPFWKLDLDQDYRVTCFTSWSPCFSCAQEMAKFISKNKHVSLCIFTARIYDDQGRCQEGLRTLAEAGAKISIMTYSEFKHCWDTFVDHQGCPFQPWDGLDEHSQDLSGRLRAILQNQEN
H9c2 TAG inh – inhibitors of triacylglycerol accumulation, primary screen, cell-based, uHTS, fluorescence, H9c2; H9c2 cells, Nile Red lipid (TAG) fluorescence; cells loaded with 200 µM oleic acid; inhibition, % at 12.5 µM; 230,000 compounds, 0.66% hits; AID 651582, 2012;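 active = pattern-corrected inhibition of lipid staining of at least 50% with the nuclear-stain viability signal not falling by more than 50%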;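 also: 0% = DMSO wells and 100% = triacsin C control wells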
APOBEC3A inh – APOBEC3A ssDNA deaminase inhibitors, primary screen, selectivity assay for APOBEC3G inhibitor project, biochemical, FAM/TAMRA oligo cleavage fluorescence; 330,000 compounds, 0.41% hits; inhibition, % at 20 µM; recombinant A3A, FAM/TAMRA ssDNA deamination fluorescence; DNA dC->dU-editing enzyme APOBEC-3A (Homo sapiens), P31941;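 active = at least 40% inhibition at 20 µM here, with at most 30% in a related deaminase screen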;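 also: plate controls were A3A with DMSO for no effect and wells lacking A3A enzyme for full effect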
Cardio protect – cardioprotection against H2O2-induced cell death, primary screen, uHTS, H9c2 cells, ATPLite luminescence | AID 588492, 2011 | H9c2 cardiomyocytes, H2O2 injury protection, 2 h | 360,000 compounds, 0.63% hits | protection from H2O2 cell death, % at 20 µM;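 active = compounds giving at least 50% protection of heart cells from peroxide-induced death in the single-dose screen, raw or plate-pattern-corrected value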;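 also: 0% = DMSO wells with peroxide and 100% = DMSO wells without peroxide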
PfG6PD inh – PfG6PD enzyme inhibitors, primary screen, biochemical, fluorescence intensity, uHTS | glucose-6-phosphate dehydrogenase-6-phosphogluconolactonase (Plasmodium falciparum 3D7) | PfGluPho enzyme, NADPH resazurin-diaphorase fluorescence | inhibition, % at 20 µM | 350,000 compounds, 0.78% hits | AID 504690, 2011;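 active = inhibition reaching at least a set limit at 20 µM in the primary screen, cut at about 59% in these data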;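 also: 0% = DMSO wells with substrate and 100% = DMSO wells lacking glucose-6-phosphate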
NadD block – inhibitors of S. aureus NadD, primary screen, biochemical, colorimetric, uHTS; Nicotinate-nucleotide adenylyltransferase NadD (Staphylococcus aureus N315); purified NadD enzyme, colorimetric absorbance read-out; inhibition, % at 20 µM; 360,000 compounds, 0.78% hits; AID 602399, 2012; in the data active = inhibition above about 26%
Numbers without * were called inactive; . = no result shown. This is a sample that favours compounds with a hit; in the whole collection about 2.9% have one here.

SMILES | A3G deaminase | H9c2 TAG inh | APOBEC3A inh | Cardio protect | PfG6PD inh | NadD block
O=C(COC(=O)c1ccc2c(=O)n3c(nc2c1)CCC3)Nc1ccc(OC(F)F)cc1 | -3 | 13 | -2 | -6 | -23 | 6
CC(C)C(NC(=O)C12CC3CC(CC(C3)C1)C2)C(=O)N/N=C/C1=C(N2CCOCC2)C(=C\c2ccc([N+](=O)[O-])cc2)/CC1 (stereo not drawn) | 2 | 20 | 12 | 2 | 9 | 32*
CN(C)CC(C(=O)c1ccccc1)c1ccccc1 (stereo not drawn) | -6 | 65* | -2 | -32 | -17 | -6
CCOC(=O)c1c(C)oc2c1c(CN1CCN(C(=O)OCC)CC1)c(O)c1ccccc12 | -4 | . | 0 | -22 | 30 | 11
CCC(=O)NC(c1cc(Cl)c2cccnc2c1O)C1CC1 (stereo not drawn) | -7 | 52* | -5 | 33 | -4 | 1
COCCNc1nc(-c2ccccc2CO)c2sc(-c3ccccc3)cc2n1 | . | 50* | . | 8 | . | 25
COc1ccc(N2CC(C(=O)NCc3ccccc3)CC2=O)cc1 (stereo not drawn) | -7 | -4 | -2 | -2 | -28 | -2
Cn1c(CCCNC(=O)c2ccccc2)nc2ccccc21 | 3 | 0 | 4 | 7 | -4 | -2
CN1C(=O)CSc2ccc(NC(=O)N3CCN(c4ccccn4)CC3)cc21 | 5 | . | 7 | 57* | -9 | -3
Cc1ccc(NC(=O)c2nc[nH]c2C(=O)NCCN(CCNC(=O)c2[nH]cnc2C(=O)Nc2ccc(C)cc2)CCNC(=O)c2[nH]cnc2C(=O)Nc2ccc(C)cc2)cc1 | -5 | 110 | -2 | 15 | 28 | 38*
COc1cccc(-c2cc(NC=O)c3ncc(-c4cc(OC)c(OC)c(OC)c4)n3c2)c1 | . | 45 | . | 8 | . | 0
Cc1cccc(C)c1NC(=O)C1(C)CCC(=O)N1CCc1c[nH]c2ccccc12 (stereo not drawn) | . | . | . | 4 | . | -7
CCN(CC)c1ccc(N=Cc2ccc([N+](=O)[O-])o2)cc1 | 6 | 52* | 3 | -14 | 69* | 6
COc1cccc(C(=O)NCCC(=O)NCc2cc(=O)n(C)c(=O)n2C)c1 | -8 | . | -6 | 2 | 3 | 1
O=C(O)c1ccc(Nc2nc3ccccc3nc2NS(=O)(=O)c2cccs2)cc1 | -3 | . | -3 | -1 | -12 | -8
COc1ccccc1N(CC(=O)N/N=C/c1ccc(SC)cc1)S(C)(=O)=O | 0 | . | 5 | 1 | -16 | -1
COc1cccc(-c2noc(Cn3nc(C(=O)O)c4ccccc4c3=O)n2)c1 | -6 | . | 1 | 14 | 9 | -3
CN(c1ccc([N+](=O)[O-])cc1/C=N/NC(=O)COc1ccccc1)C1CCCCC1 | -9 | . | 0 | -7 | 4 | 14
CCOc1ccccc1C=NNC(=O)C(=O)NN=Cc1ccccc1OCC | . | -2 | . | 14 | -12 | 10
Cc1cc(Cl)ccc1OCCCC(=O)NNC(=O)c1ccccc1O | -5 | 15 | 1 | 55* | -48 | -1
CCn1cc(/C=C(\NC(=O)c2ccccc2OC)C(=O)NCCCN2CCOCC2)c2ccccc21 | -2 | . | -8 | 5 | 8 | -6
CCCN1Cc2cccc(C(N)=O)c2C1=O | -8 | -13 | -4 | 59* | -2 | -1
COc1ccc(CC(=O)Nc2ccncc2Cl)cc1 | -5 | 5 | -5 | -12 | -2 | 2
